Test results: PMC4336329 (PLoS ONE, 2015)
In all, about 310,000 compounds went through this assay and about 14,000 (4.5%) showed an effect of 50% or more. Effects have a minus sign here. What follows is part of a selection rich in strong results, with near analogues and random picks from the rest.

Target: human ether-à-go-go-related gene (hERG) potassium channel (human, UniProt Q12809)
Assay: primary screen, population patch clamp on CHO cells stably expressing hERG; higher = less effect of the substance
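Further: peak tail current of the secondary pulse compared with the same well before compound.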

human ether-à-go-go-related gene (hERG) potassium channel, sequence (Q12809 whole entry, looked up): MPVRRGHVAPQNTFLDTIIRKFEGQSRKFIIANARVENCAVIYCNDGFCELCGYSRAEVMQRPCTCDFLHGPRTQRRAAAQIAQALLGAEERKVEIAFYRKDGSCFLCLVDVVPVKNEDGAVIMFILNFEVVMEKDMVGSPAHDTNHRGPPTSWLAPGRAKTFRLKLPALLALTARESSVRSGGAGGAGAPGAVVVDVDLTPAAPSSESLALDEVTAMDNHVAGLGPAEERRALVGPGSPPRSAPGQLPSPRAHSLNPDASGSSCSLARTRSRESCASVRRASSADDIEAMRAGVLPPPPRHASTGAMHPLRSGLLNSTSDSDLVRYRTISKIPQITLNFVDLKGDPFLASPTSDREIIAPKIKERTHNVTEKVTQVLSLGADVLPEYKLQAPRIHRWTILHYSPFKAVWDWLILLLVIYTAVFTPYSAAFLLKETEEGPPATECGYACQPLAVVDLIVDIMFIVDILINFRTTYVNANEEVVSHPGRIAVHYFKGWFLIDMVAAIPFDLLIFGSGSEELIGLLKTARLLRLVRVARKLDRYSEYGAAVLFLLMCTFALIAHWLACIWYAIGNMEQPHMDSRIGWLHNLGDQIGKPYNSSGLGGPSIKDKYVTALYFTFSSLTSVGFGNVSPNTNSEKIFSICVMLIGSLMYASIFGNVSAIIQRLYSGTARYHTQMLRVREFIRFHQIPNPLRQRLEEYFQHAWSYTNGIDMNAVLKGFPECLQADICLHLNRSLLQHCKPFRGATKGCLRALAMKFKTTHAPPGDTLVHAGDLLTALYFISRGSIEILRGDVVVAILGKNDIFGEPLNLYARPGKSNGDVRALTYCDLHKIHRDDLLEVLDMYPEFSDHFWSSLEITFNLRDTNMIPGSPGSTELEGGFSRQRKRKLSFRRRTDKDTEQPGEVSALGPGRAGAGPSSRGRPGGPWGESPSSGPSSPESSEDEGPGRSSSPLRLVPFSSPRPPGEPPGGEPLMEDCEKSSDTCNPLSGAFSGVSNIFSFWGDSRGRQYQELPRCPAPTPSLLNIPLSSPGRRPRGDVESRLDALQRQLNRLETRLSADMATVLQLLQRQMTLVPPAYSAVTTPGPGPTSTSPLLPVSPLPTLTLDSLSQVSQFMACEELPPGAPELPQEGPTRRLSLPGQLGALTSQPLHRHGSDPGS

Point of comparison: `Nc1ccc(NC(=O)c2ccccc2)c2c1C(=O)c1ccccc1C2=O`, “hERG current change (%, negative = inhibition) at 10uM” value 2.65%. Against it:
- COC(=O)c1cnn(-c2ccc(Cl)cc2)c1/C=N/NC(N)=S — higher, 7.44%
- O=C(Nc1cccc(-c2csc(Nc3cccc(C(F)(F)F)c3)n2)c1)c1cc([N+](=O)[O-])cc(C(F)(F)F)c1 — higher, 5.05%
- CC(C)Oc1ccc(CNCCC2(C(C)C)CCOC(C)(C)C2)cc1 (stereo not shown) — lower, -45.4%
- COc1ccc(NC(=O)Nc2ncn(Cc3cccc(C(F)(F)F)c3)n2)cc1OC — lower, -32.5%
- NC(=O)C(c1ccccc1)c1ccc(C(=O)c2ccccc2)cc1 (stereo not shown) — higher, 3.08%
- CC(C)N1CCC(N2CCN(CC#Cc3ccccc3)CC2CCO)CC1 (stereo not shown) — lower, 0.615%
- CCc1ccc(N2CC(O)=C(c3nc4ccccc4c(=O)[nH]3)C2=N)cc1 — higher, 2.98%
- CCOc1ccc(Nc2oc(Cc3ccccc3)nc2C#N)cc1 — lower, -1.96%
- CCCCOc1cc(CC2CNC(=O)N2)ccc1OC (stereo not shown) — lower, -2.83%
- COc1ccccc1NC(=O)Cn1c(=O)oc2cc(S(=O)(=O)N3CCCC3)ccc21 — higher, 16.6%
- CCOC(=O)N1CCc2c(sc(NC(=O)Cc3ccccc3)c2C(=O)c2ccc(OC)cc2)C1 — higher, 13.7%
- CCOC(=O)N1CCc2c(sc(NC(=O)CN3CCN(C)CC3)c2C(=O)Nc2ccccc2)C1 — lower, -77.2%
- CCOC(=O)N1CCc2c(sc(NC(=O)CN3CCOCC3)c2C#N)C1 — lower, -1.09%
- CCOC(=O)N1CCc2c(sc(NC(=O)CN3CCOCC3)c2C(=O)Nc2ccccc2)C1 — lower, -68.8%
- CCOC(=O)c1c(NC(=S)N2CCOCC2)sc2c1CCN(C(=O)OCC)C2 — lower, -1.31%
- CCOC(=O)c1c(NC(=O)CN2CCCCC2)sc2c1CCN(C(=O)OCC)C2 — lower, -10.9%
- O=C(CNC(=O)c1ccco1)OC(C(=O)c1ccccc1)c1ccccc1 (stereo not shown) — lower, 0.438%
- CCN1C(=O)C2(C(C(=O)c3ccc(C)o3)=C(O)C(=O)N2CCCN2CCOCC2)c2ccccc21 (stereo not shown) — lower, 0.0517%
- O=C(CSc1nccc(=O)[nH]1)N1CCOCC1 — higher, 3.03%
- COc1cc(SC)ccc1C(=O)OCc1nc2ccsc2c(=O)[nH]1 — lower, -30.6%
- O=C(CSc1nnc(Nc2ccccc2)s1)NCC1CCCO1 (stereo not shown) — lower, -1.51%
- COc1cc2ccccc2cc1C(=O)NNC(=O)c1ccccc1O — higher, 7.31%
- COc1cccc2c(=O)c3c([nH]c12)OC(C)(C)C3 — higher, 13%
- COc1cc2ncnc(NCc3ccc(C)cc3)c2cc1OC — lower, -0.937%
- COc1ccc(CNc2ncnc3cc(OC)c(OC)cc23)cc1 — lower, -3.69%
- COc1cc2ncnc(NCc3ccc(F)cc3)c2cc1OC — lower, -52.5%
- COc1cc2ncnc(NCc3ccc(Cl)cc3)c2cc1OC — lower, -31.2%
- COc1cc2ncnc(NCc3cccc(Cl)c3)c2cc1OC — lower, -63.9%
- COc1cccc(CNc2ncnc3cc(OC)c(OC)cc23)c1 — lower, -11.6%
- Cc1ccccc1Cn1c(=O)n(CCCC(=O)NCc2ccco2)c(=O)c2ccccc21 — lower, -15.5%
- Nn1c(SCc2cccc(Cl)c2)nnc1-c1ccncc1 — lower, -2.64%
- Cc1cc(C(=O)C(=O)N(C)C)c(C)n1-c1ccc(Cl)c(Cl)c1 — lower, -28.9%
- COc1ccc(S(=O)(=O)N(CCN2CCOCC2)Cc2cc(OC)ccc2OC)cc1 — lower, -10.7%
- CC(C)N1C(=O)CC(Nc2ccc(N3CCOCC3)cc2)C1=O (stereo not shown) — lower, 2.64%
- CN1CCN(c2ccc(NC(=O)c3cc([N+](=O)[O-])ccc3N3CCOCC3)cc2)CC1 — lower, -2.4%
- O=C(O)c1cc([N+](=O)[O-])ccc1C(=O)Nc1ccccc1 — higher, 12.7%
- COc1ccc(NC(=O)c2cc([N+](=O)[O-])ccc2N2CCNCC2)cc1 — lower, -44.5%
- CN1CCN(c2ccc([N+](=O)[O-])cc2C(=O)Nc2ccccc2)CC1 — lower, -71.1%
- COc1cccc(NC(=O)c2cc([N+](=O)[O-])ccc2N2CCN(C)CC2)c1 — lower, -57.7%
- COc1ccc(NC(=O)c2cc([N+](=O)[O-])ccc2O)cc1 — lower, -57.6%
- Cc1cccc(NC(=O)c2cc([N+](=O)[O-])ccc2N2CCN(C)CC2)c1 — lower, -61.9%
- Cc1ccc(NC(=O)c2cc([N+](=O)[O-])ccc2N2CCOCC2)cc1C — lower, -42.3%
